High-throughput results as filed in PubChem BioAssay.
This is a sample that favours compounds with a hit; in the whole collection about 5.7% have one here.
GLP1R cytotox: cytotoxicity in counter-screen for GLP-1R inverse agonists; Potency, µM (doses to about 38.3 µM), for inactives: at the highest dose activity change, negative = inhibition, hits mostly inhibitors; HEK293 cAMP-luciferase reporter cells, luminescence, 24 h; actives 0.13% (n = 410,000);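 note: loss of luciferase light is scored as toxicity; potency is the fitted concentration of half-maximal effect; % is set by controls: 0 for no effect and ±100 for the full control effect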
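Seeding density was 200 cells/uL; after overnight-length (12 h) culture, 23 nL compounds went on for 24 h at 37 °C. Readout used a luciferase detection reagent, luminescence taken after 12 min at room temperature.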
D3 antag: D3 dopamine receptor (human) antagonism. P35462. D3R cells, DiscoveRx beta-arrestin luminescence, antagonist mode; hits give low values. max response, negative = inhibition, %. actives 2.5% (n = 360,000). AID 652054; in the data active = max response below about -50%; inconclusive = no clear call, values can overlap the other calls; note: % is set by controls: 0 for no effect and ±100 for the full control effect
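Cells expressing the human receptor were seeded at 1500 cells/well, incubated overnight at 37 degrees C in 5% CO2, then exposed to library compounds with dopamine controls for 90 minutes at 37 degrees C before luminescent detection.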
ClpP mod: qHTS Assay for Activators of ClpP; AID 651965, 2013; ATP-dependent Clp protease proteolytic subunit (Bacillus subtilis (strain 168)), P80244; purified B. subtilis ClpP, FRET peptide cleavage, 20 min; actives 1.9% (n = 340,000); Potency, µM (top dose mostly 57.5 µM), for the others: top-dose activity change, negative = active; active = well fitted falling curve with a large enough effect; inconclusive = small, poorly fitted or top-dose-only effect; inactive = no such curve, though single readings can be large or run the other way; note: potency is the fitted concentration of half-maximal effect; the source files actives as falling curves though it sought activators and does not explain the sign; nearly all actives have a fitted effect of over 65% in size
Target sequence (P80244 whole entry, looked up): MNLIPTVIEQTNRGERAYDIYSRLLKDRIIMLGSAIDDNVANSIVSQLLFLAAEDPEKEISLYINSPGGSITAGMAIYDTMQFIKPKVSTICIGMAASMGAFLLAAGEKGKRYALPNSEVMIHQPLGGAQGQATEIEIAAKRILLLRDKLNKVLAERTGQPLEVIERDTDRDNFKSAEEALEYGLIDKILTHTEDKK
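Buffer: 100 mM Tris/HCl pH8, 100 mM KCl, 0.05% low protease BSA, 2.5% glycerol, 0.01% Tween-20. ClpP 10 microg/mL final; 20 min RT; delta FRET normalized to ADEP and DMSO controls.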
D3 ag: agonists of human D3 dopamine receptor. max activation, %. D3R DiscoveRx beta-arrestin cells, luminescence, 90 min. P35462. actives 0.58% (n = 410,000); in the data active = max activation above about 30%; note: 0% is about no effect
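Agonist-mode cell screen: cells plated at 1500/well and incubated overnight at 37 °C, then exposed to library compounds for 90 min at 37 °C. Detection reagent was added for 30–60 min at room temperature, and luminescence was read.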
GLP1R ag: GLP-1 receptor (human) agonism. P43220. HEK293 GLP-1R CRE-luciferase, luminescence, 4-6 h; cells express a hypersensitive GLP-1R form. Potency, µM (highest dose often 45.6 µM), for the others: at the top dose activation, hits mostly activators. actives 0.007% (n = 380,000); note: potency is the fitted concentration of half-maximal effect; % of control where 0% means no effect
Target sequence (P43220 whole entry, looked up): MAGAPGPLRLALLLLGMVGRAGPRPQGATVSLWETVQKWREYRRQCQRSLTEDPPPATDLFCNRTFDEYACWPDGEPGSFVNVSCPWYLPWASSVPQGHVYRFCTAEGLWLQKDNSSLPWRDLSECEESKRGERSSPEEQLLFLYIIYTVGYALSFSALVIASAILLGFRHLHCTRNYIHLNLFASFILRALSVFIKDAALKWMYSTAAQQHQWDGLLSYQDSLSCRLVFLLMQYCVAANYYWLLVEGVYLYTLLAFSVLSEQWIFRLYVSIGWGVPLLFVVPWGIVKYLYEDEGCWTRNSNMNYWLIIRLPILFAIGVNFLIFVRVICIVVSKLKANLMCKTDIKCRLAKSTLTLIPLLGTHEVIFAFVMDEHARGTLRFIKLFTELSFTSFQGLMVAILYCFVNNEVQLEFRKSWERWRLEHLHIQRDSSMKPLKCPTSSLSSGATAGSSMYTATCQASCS
GLP-1R inv ag: acts as inverse agonist at human GLP-1 receptor; HEK293 GLP-1R CRE-luciferase, luminescence, 24 h; GLP-1R form is constitutively active; Potency, µM (highest dose often 38.3 µM), for the others: at the top dose activity change, negative = inhibition, actives largely listed as inhibitors; P43220; AID 624417; actives 1.6% (n = 410,000); note: potency is the fitted concentration of half-maximal effect; % is set by controls: 0 for no effect and ±100 for the full control effect; nearly all actives have a fitted effect of over 55% in size
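Stable HEK293 clone (constitutively active GLP-1R + cAMP-response luciferase); 200 cells/uL plated, 12 h pre-culture, compound 24 hr, 37 deg C/5% CO2; detection reagent 12 min RT; luminescence.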
* = called active by the depositor; [ ] = dose if it differs, or a comment. Unless noted, calls come from the whole dose curve; as a rule, active = well fitted curve in the direction sought with a large enough effect; inconclusive = small, poorly fitted or top-dose-only effect, or another doubt; inactive = no such curve, though single readings can be large; an effect the other way counts as inactive or inconclusive.

How did COc1ccc(CN2CCN(C(=O)c3ccc(-c4ccccc4)cc3)CC2)c(OC)c1OC do in these assays?
GLP1R cytotox: -5%; D3 antag: 9; D3 ag: 6; GLP1R ag: -4%; GLP-1R inv ag: -17%

Results for O/N=C/c1cc2ccccc2n1Cc1ccccc1F ?
GLP1R cytotox: -7%; D3 antag: -53*; ClpP mod: 0%; D3 ag: -5; GLP1R ag: 3%; GLP-1R inv ag: inconclusive

Results for Cc1ccccc1C(=O)N1CCN(C(c2ccccc2)c2ccccc2)CC1 ?
GLP1R cytotox: -4%; D3 antag: -4; ClpP mod: 0%; D3 ag: -9; GLP1R ag: -4%; GLP-1R inv ag: 8.9µM*

How did Cn1c(=O)c(=O)n(C)c2cc(N3CCCC3)c(NC(=O)c3ccccc3F)cc21 do in these assays?
GLP1R cytotox: -5%; ClpP mod: -9%; D3 ag: 1; GLP-1R inv ag: 9%

Results for O=[N+]([O-])c1cc(Cl)cc(/C=N/n2cnnc2)c1O ?
GLP1R cytotox: -2%[7.66 µM]; D3 antag: -57*; ClpP mod: -2%; D3 ag: -12; GLP1R ag: 3%; GLP-1R inv ag: -8%[7.66 µM]

How did CCS(=O)(=O)c1ncc(Cl)c(C(=O)NCc2ccccc2)n1 do in these assays?
GLP1R cytotox: -23%; ClpP mod: 3%; D3 ag: -17; GLP-1R inv ag: -11%

Results for O=C(c1ccc(F)cc1)C1CCN(Cc2ccccc2F)CC1 ?
GLP1R cytotox: 4%; D3 antag: -112*; ClpP mod: -2%; D3 ag: -5; GLP1R ag: -4%; GLP-1R inv ag: inconclusive

What do the screens show for `COc1cccc(/C=N/NC(=O)CSc2ccccc2C)c1OC`?
GLP1R cytotox: -9%; D3 antag: -6; ClpP mod: -17%; D3 ag: 2; GLP1R ag: 5%; GLP-1R inv ag: -6%

Results for CC(=O)c1cccc(NC(=O)[C@H](Cc2ccccc2)N2Cc3ccccc3C2=O)c1 ?
GLP1R cytotox: 2%; ClpP mod: -1%; D3 ag: 10; GLP1R ag: 0%; GLP-1R inv ag: 10%

How did CC(C)C[C@@H]1NC(=O)[C@H](C(C)C)NC(=O)c2cc([N+](=O)[O-])cc(I)c2OCC[C@@H](C(N)=O)NC1=O do in these assays?
GLP1R cytotox: -12%; D3 antag: -53*; ClpP mod: -4%; D3 ag: -20; GLP1R ag: -3%; GLP-1R inv ag: 14%

What do the screens show for `OC(COCc1cccs1)CN1CCN(c2ccccc2Cl)CC1` (configuration not stated)?
GLP1R cytotox: -3%; D3 antag: -69*; ClpP mod: -2%; D3 ag: -18; GLP1R ag: -2%; GLP-1R inv ag: -23%

Results for CCS(=O)(=O)NCCc1cc2ccc(C)cc2[nH]c1=O ?
GLP1R cytotox: 13%; D3 antag: 0; ClpP mod: 28µM*; D3 ag: -9; GLP1R ag: inconclusive; GLP-1R inv ag: 21%

How did CCOC(=O)c1c(C)c(-c2ccccc2)n(CC(=O)NCc2ccccc2)c1C do in these assays?
GLP1R cytotox: -8%; ClpP mod: 1%; D3 ag: 1; GLP1R ag: 1%; GLP-1R inv ag: -34%

Results for COc1ccc(CNC(=O)Cc2c(C)c3c(cc(C)c4c(C)c(C)oc43)oc2=O)cc1 ?
GLP1R cytotox: -2%; ClpP mod: -6%; D3 ag: -12; GLP-1R inv ag: 4%

How did CC1Cc2ccccc2N1S(=O)(=O)c1nnc(NC(=O)c2ccccc2Br)s1 (configuration not stated) do in these assays?
GLP1R cytotox: -4%; ClpP mod: 0%; D3 ag: -3; GLP-1R inv ag: 10µM*

How did NC(N)=NN=C(c1ccc(F)cc1)c1ccc(C(F)(F)F)cc1 do in these assays?
GLP1R cytotox: inconclusive; D3 antag: -14; ClpP mod: 2%; D3 ag: 6; GLP1R ag: -3%; GLP-1R inv ag: 1.1µM*

Results for c1ccc(C2CCC(N3CCN(c4ccccc4)CC3)CC2)cc1 (configuration not stated) ?
GLP1R cytotox: 16%; D3 antag: -52*; ClpP mod: 1%; D3 ag: -6; GLP1R ag: -4%; GLP-1R inv ag: inconclusive

How did O=C1C(=Cc2ccc(Cl)cc2)Cc2ccccc21 do in these assays?
GLP1R cytotox: 4%; D3 antag: 0; ClpP mod: 3%; D3 ag: -2; GLP1R ag: 3%; GLP-1R inv ag: 12%

How did Cc1nn(Cc2ccccc2)c(C)c1CNC(=O)CN=C1NS(=O)(=O)c2ccccc21 do in these assays?
GLP1R cytotox: -1%; D3 antag: 0; ClpP mod: 22µM*; D3 ag: 2; GLP1R ag: -4%; GLP-1R inv ag: 13%

What do the screens show for `CCCCCCn1c(=O)c(Cc2ccccc2)c(O)c2ccccc21`?
GLP1R cytotox: -8%; D3 antag: -3; D3 ag: -7; GLP1R ag: 6%; GLP-1R inv ag: -26%

How did CCCCN=C(Nc1ccc(Cl)cc1)c1cccnc1 do in these assays?
GLP1R cytotox: -30%; D3 antag: -64*; ClpP mod: 0%; D3 ag: -9; GLP1R ag: 4%; GLP-1R inv ag: 0%

How did S=C(Nc1cccc(Cl)c1)NC1CCCCC1 do in these assays?
GLP1R cytotox: inconclusive; D3 antag: 36; ClpP mod: -1%; D3 ag: -1; GLP1R ag: 8%; GLP-1R inv ag: 8.9µM*

How did CC1(c2nnnn2-c2ccc3c(c2)OCCO3)CCC(=O)N1Cc1ccc(F)cc1 (configuration not stated) do in these assays?
GLP1R cytotox: 4%; D3 antag: -5; ClpP mod: 0%; D3 ag: 9; GLP1R ag: 6%; GLP-1R inv ag: 26%

What do the screens show for `CCn1c(-c2ccccn2)nc2cc(S(=O)(=O)N(C)C)ccc21`?
GLP1R cytotox: -2%; D3 antag: -8; D3 ag: 14; GLP1R ag: 9%; GLP-1R inv ag: 49%

What do the screens show for `Cc1cc(C)nc(SCCCNCc2ccc(Br)cc2)n1`?
GLP1R cytotox: 2%; D3 antag: -95*; ClpP mod: 1%; D3 ag: -1; GLP1R ag: 5%; GLP-1R inv ag: inconclusive

How did Cc1ccc(/C(O)=C/C(=O)C(=O)NNC(=O)C(O)(c2ccccc2)c2ccccc2)cc1 do in these assays?
GLP1R cytotox: -19%; D3 antag: -88*; ClpP mod: -2%; D3 ag: 4; GLP1R ag: -1%; GLP-1R inv ag: -29%

Results for CCCc1nnc(NC(=O)Cn2c(=O)oc3cc(Br)ccc32)s1 ?
GLP1R cytotox: -4%; D3 antag: -29; ClpP mod: 1%; D3 ag: 1; GLP1R ag: -2%; GLP-1R inv ag: -25%

What do the screens show for `CC(=O)c1ccc(NC(=O)Cn2c(=O)n(Cc3ccco3)c(=O)c3sc4ccccc4c32)cc1`?
GLP1R cytotox: 6%; ClpP mod: -2%; D3 ag: 0; GLP1R ag: -1%; GLP-1R inv ag: 0%
